# Results taken from PMC12864922, “TDP-43 directly inhibits mRNA accumulation in neurites through modulation of mRNA stability”.
# Over roughly 9,900 sequences, “r (bound/input frequency ratio)” has its median near 0.7; the highest 2% begin near 6.5. The entries come from a sample that favours the highest values as a whole.
# B1: ENSMUSG00000004113.197|Cacna1b|112:116 (ssRNA)
# RNA: GGGAGUUCUACAGUCCGACGAUCGCUUCGAUAUCCGCAUGCUACCUCUGCUCAACCAAGUGCCUGAUCUCUGGCUCUGAGCAUCGUGGAUGAGGUACGGCCUCAGGAAGCAUCGGGUGGAUUGGGUGGGAGCUGCUCAGAGCAGCACGGGGGCUACACACUUAGGGACAUUGACAGUGUCCAUCAGCAUGUCAGAGAAGCAGCUGUAGUGCCCGUGUUUCUCCCUGAGUCAUGGGUUCUGAAGAAGCCAGAGCGGCACAAUGCGUGCUUGCAUGAGGCACUUUCAGCCUUUUUAAAUCUGACUCUCUUGCGGUCGCACUAGUGUGGAAUUCUCGGGUGUCAAGG
# B2: ENSMUSG00000090935.575|Synj2bp (ssRNA)
# RNA: GGGAGUUCUACAGUCCGACGAUCGCUUCGAUAUCCGCAUGCUAAUUCAAAUUUUAUGUUUCUUAUAGACUGACUCAAAUAUUCCUACCACCUUAAAAUUAUAUAUGAUGCACCUACCACAUAAAUUAUAAUGUUUAAUGUUUUGAAAAUGGAUUAUAGGUAUUUUUAAGUUUUCAUAAAGUAUUUCUUAUAUUUGUCAUUGUGAAUUAUAUGUAAUUCUAAUAGACACUGUUUGCUUCAGUUGUUUUUGUUUCCUUUUCCUACAGUUUUCUGUGUGGGUGAUUUCAUUUAAUUAAUUGGACAGCUCUUGCGGUCGCACUAGUGUGGAAUUCUCGGGUGUCAAGG
# B3: ENSMUSG00000028439.177|Fam219a (ssRNA)
# RNA: GGGAGUUCUACAGUCCGACGAUCGCUUCGAUAUCCGCAUGCUAUAUGCACAUGUGUGUGCAUGUGUGUGUGCCUGUGUGUGUGCGUGUGCGUGUGUGUAUGUGUGUGCGUGUGUGUGUGUGUGUGUUGUACCCGAGUGUGUGUUGAGCCUAUCUGUCCAGGGAACCAGAUUGGUGUCCGAGAUGAGGAAAUGGCUGUGGCCUGGGAAAUCAGUGAGAGGCCGCUUGGGAAUGAGAAUGCAGUGGACUGAAAGCACAGCCUGGCCAUCUGGAACCUGGGUUCUGGUCCCAGCCUCGGCAUUCUCCUCUUGCGGUCGCACUAGUGUGGAAUUCUCGGGUGUCAAGG
# B4: ENSMUSG00000028439.180|Fam219a (ssRNA)
# RNA: GGGAGUUCUACAGUCCGACGAUCGCUUCGAUAUCCGCAUGCUAUGUGUGUGUGCCUGUGUGUGUGCGUGUGCGUGUGUGUAUGUGUGUGCGUGUGUGUGUGUGUGUGUUGUACCCGAGUGUGUGUUGAGCCUAUCUGUCCAGGGAACCAGAUUGGUGUCCGAGAUGAGGAAAUGGCUGUGGCCUGGGAAAUCAGUGAGAGGCCGCUUGGGAAUGAGAAUGCAGUGGACUGAAAGCACAGCCUGGCCAUCUGGAACCUGGGUUCUGGUCCCAGCCUCGGCAUUCUCCCUGAGCUCCUAAGCAAUCUCUUGCGGUCGCACUAGUGUGGAAUUCUCGGGUGUCAAGG
# B5: ENSMUSG00000028439.179|Fam219a (ssRNA)
# RNA: GGGAGUUCUACAGUCCGACGAUCGCUUCGAUAUCCGCAUGCUAUGUGCAUGUGUGUGUGCCUGUGUGUGUGCGUGUGCGUGUGUGUAUGUGUGUGCGUGUGUGUGUGUGUGUGUUGUACCCGAGUGUGUGUUGAGCCUAUCUGUCCAGGGAACCAGAUUGGUGUCCGAGAUGAGGAAAUGGCUGUGGCCUGGGAAAUCAGUGAGAGGCCGCUUGGGAAUGAGAAUGCAGUGGACUGAAAGCACAGCCUGGCCAUCUGGAACCUGGGUUCUGGUCCCAGCCUCGGCAUUCUCCCUGAGCUCCUACUCUUGCGGUCGCACUAGUGUGGAAUUCUCGGGUGUCAAGG
# B6: ENSMUSG00000028439.178|Fam219a (ssRNA)
# RNA: GGGAGUUCUACAGUCCGACGAUCGCUUCGAUAUCCGCAUGCUACAUGUGUGUGCAUGUGUGUGUGCCUGUGUGUGUGCGUGUGCGUGUGUGUAUGUGUGUGCGUGUGUGUGUGUGUGUGUUGUACCCGAGUGUGUGUUGAGCCUAUCUGUCCAGGGAACCAGAUUGGUGUCCGAGAUGAGGAAAUGGCUGUGGCCUGGGAAAUCAGUGAGAGGCCGCUUGGGAAUGAGAAUGCAGUGGACUGAAAGCACAGCCUGGCCAUCUGGAACCUGGGUUCUGGUCCCAGCCUCGGCAUUCUCCCUGAGCUCUUGCGGUCGCACUAGUGUGGAAUUCUCGGGUGUCAAGG
# B7: ENSMUSG00000043670.57|Diras1|205:210 (ssRNA)
# RNA: GGGAGUUCUACAGUCCGACGAUCGCUUCGAUAUCCGCAUGCUACCUGCCUCUUCACACCUCCAUAGCUUCAUCCUUUGCAGACCUCUCCCUCUAUAUCUCUUUGCUCCCCCACCCCCAUUCUAUCUGCACCCCACAACCACACACUGGAGGUUUGAUCCCUGUGGAUCUGAAAACAGGGACCUGGCUAAGGAACUGCUCAUCCCAGUCAGGCCCAGAGAGGUUACCUUGCCUCUCCAUCUCUGUCCCACACACCCCAGCCAUGCCCACUGUCCCUGUCCCUCACAUUCUAUCACUGUGACCUCCUCUUGCGGUCGCACUAGUGUGGAAUUCUCGGGUGUCAAGG
# B8: ENSMUSG00000032194.139|Kank2 (ssRNA)
# RNA: GGGAGUUCUACAGUCCGACGAUCGCUUCGAUAUCCGCAUGCUAGGAAAUGACCAACUUACAAGAAGUUAUGCUGACCUCCCUGUUCCCCACGGGGAGUGCUUGGCAGAGGAGACUACUUCUAGAAAUACUUUCAGACCUACAGACAAAAAAGAAAAAAGGCCAUUCCGGAGUGACUCCCAGCAUCACAGCCCAGAACCUCCUCCUCAAAGGAGAGUAAACAGAGACUGUGAUACUGACCAAGUACAGGCGCUCGCUAUGAAGCCCAUAUGUUCCUGAUUAAGAGCUGGCUGGCCUCAGAGCACCUCUUGCGGUCGCACUAGUGUGGAAUUCUCGGGUGUCAAGG
# B9: ENSMUSG00000004113.476|Cacna1b|225:230 (ssRNA)
# RNA: GGGAGUUCUACAGUCCGACGAUCGCUUCGAUAUCCGCAUGCUAAGAGAGAGAGAUCCAGUCAUGCAACACAAAUGGGAUCUACUUUUAAACAACAGUCCUUUGACUAGUUUGCUGCCUGAAUAAUAUUUACAAACUAAACUUUGGAUUCUGCUCUUGUUUCUACAAUGAUUUUUUGUAUAAAGCAAAGUCCUUGGAUUAAAUAAAAACAACCCAAAAAAAAAAUCAAAAUCAAAACCCAGGAUGCAACUGGGUGAUACCUGAGGACACACACACUCAGUGCGUCGGUGGAGAGGGUAUACUGCCUCUUGCGGUCGCACUAGUGUGGAAUUCUCGGGUGUCAAGG
# B10: ENSMUSG00000090935.398|Synj2bp (ssRNA)
# RNA: GGGAGUUCUACAGUCCGACGAUCGCUUCGAUAUCCGCAUGCUAAAUUUCCUUCUUUUCAGUAAAUUGGCCAGACUAUUAUUUUGACAUAAGAUUAUGAAGAGUUUUCCCGACAGUCUAGCAGUCACUUAACAGAUGUUGAUUGCACAUUAGUUUUGUCAGGACACCUUUAUAAAAAGAGAAAUGCACAUAUUUCAUCCAAAGGGACAUUGUGGUUACAGUUAGGAAGGAAACCCUUAAAAUGGAGUUAGUUAUCUAAGUGUAAGUUGUUUAUAUUACAGACAGCAAAAGAAAAUAGCUCCUGACUCUUGCGGUCGCACUAGUGUGGAAUUCUCGGGUGUCAAGG
# B11: ENSMUSG00000043670.39|Diras1 (ssRNA)
# RNA: GGGAGUUCUACAGUCCGACGAUCGCUUCGAUAUCCGCAUGCUAGCUCCUGCUCCUUCUCCCCCUCCUUCCUUCCUUUGCCUUGCCCCUCCCUCCUCCAUCUCUCUUCCCUCUUCCUGUCCCCACCAGCCUACAGUAAGGUUGGGCUCCAUCCCUGCCUCUUCACACCUCCAUAGCUUCAUCCUUUGCAGACCUCUCCCUCUAUAUCUCUUUGCUCCCCCACCCCCAUUCUAUCUGCACCCCACAACCACACACUGGAGGUUUGAUCCCUGUGGAUCUGAAAACAGGGACCUGGCUAAGGAACUCUCUUGCGGUCGCACUAGUGUGGAAUUCUCGGGUGUCAAGG
# Target: TDP-43 (Homo sapiens, UniProt Q13148 1-414)
# Test: RNA Bind-n-Seq with designed 260-mer pool; 25 mM Tris-HCl, 150 mM KCl, 3 mM MgCl2, BSA (printed 500 mg/mL), 20 units/mL SUPERase IN; pH not stated; 500 nM RNA pool, 1 h, 4 C; TDP-43 5, 50, 500 nM; high values mean tight binding
# Conditions: protein: recombinant; tags: SBP (GST cleaved off with PreScission; pGEX-GST-SBP)
# Summary of the method: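 In 25 mM Tris-HCl, 150 mM KCl, 3 mM MgCl2, BSA and SUPERase IN, 500 nM of an in vitro-transcribed 260-nt 3′ UTR oligo pool was incubated for 1 h at 4 °C with SBP-tagged TDP-43 (5, 50 or 500 nM) captured on streptavidin beads. RNA remaining after washes was biotin-eluted, reverse transcribed, PCR-amplified and sequenced. Binding, R, is the bound-sample abundance of each oligo, normalized to mapped reads, divided by its abundance in input. Each duplicate used a separate, independent protein batch.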
# Sequence of TDP-43 (Q13148 whole entry): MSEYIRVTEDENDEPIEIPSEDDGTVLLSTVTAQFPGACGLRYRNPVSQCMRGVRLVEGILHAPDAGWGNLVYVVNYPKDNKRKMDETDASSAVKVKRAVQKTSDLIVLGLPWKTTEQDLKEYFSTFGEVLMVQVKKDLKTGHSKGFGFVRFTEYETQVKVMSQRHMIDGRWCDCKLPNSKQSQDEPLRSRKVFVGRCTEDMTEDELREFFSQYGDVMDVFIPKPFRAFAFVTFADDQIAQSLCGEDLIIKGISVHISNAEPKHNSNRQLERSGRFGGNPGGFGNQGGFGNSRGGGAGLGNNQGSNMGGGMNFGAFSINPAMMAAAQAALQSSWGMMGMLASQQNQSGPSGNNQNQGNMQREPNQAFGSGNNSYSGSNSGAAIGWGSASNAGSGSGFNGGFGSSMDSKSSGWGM
row,Binder,binding signal
1,B1,0.691 R (bound/input frequency ratio)
2,B2,0.0736 R (bound/input frequency ratio)
3,B3,8.05 R (bound/input frequency ratio)
4,B4,5.95 R (bound/input frequency ratio)
5,B5,7.2 R (bound/input frequency ratio)
6,B6,9.43 R (bound/input frequency ratio)
7,B7,2.63 R (bound/input frequency ratio)
8,B8,0.307 R (bound/input frequency ratio)
9,B9,0.46 R (bound/input frequency ratio)
10,B10,0.033 R (bound/input frequency ratio)
11,B11,5.05 R (bound/input frequency ratio)
